Experimental data reported in PubChem BioAssay AID493036 (Sanford-Burnham Center for Chemical Genomics, 2011).
Out of some 330,000 compounds screened, about 560 (0.17%) were called active. The sample holds actives, similar compounds and a random draw of the others, so the mix is not that of the screen.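 The calls were made as follows: active = activation at or above 40% of the spot to cytoplasm intensity ratio, with at least 20 cells analyzed; inconclusive = wells under 20 cells, flagged as cytotoxic or low count; inactive = the rest.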

Tests used:
[1] = NTR1-driven beta-arrestin-GFP spot formation – imaging, U2OS cells, high content, primary screen (AID 493036); settings: agonist mode, measured here: cell count, cytotoxicity flag, at 20 µM;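 as to activation: 0% = DMSO without peptide and 100% = 100 nM NTR1 peptide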
[2] = molecular target: Neurotensin receptor type 1 (Homo sapiens) (UniProt P30989); assay: as above; settings: agonist mode, at 20 µM, stronger effect = higher value
Neurotensin receptor type 1 (Homo sapiens), sequence (P30989 whole entry, looked up): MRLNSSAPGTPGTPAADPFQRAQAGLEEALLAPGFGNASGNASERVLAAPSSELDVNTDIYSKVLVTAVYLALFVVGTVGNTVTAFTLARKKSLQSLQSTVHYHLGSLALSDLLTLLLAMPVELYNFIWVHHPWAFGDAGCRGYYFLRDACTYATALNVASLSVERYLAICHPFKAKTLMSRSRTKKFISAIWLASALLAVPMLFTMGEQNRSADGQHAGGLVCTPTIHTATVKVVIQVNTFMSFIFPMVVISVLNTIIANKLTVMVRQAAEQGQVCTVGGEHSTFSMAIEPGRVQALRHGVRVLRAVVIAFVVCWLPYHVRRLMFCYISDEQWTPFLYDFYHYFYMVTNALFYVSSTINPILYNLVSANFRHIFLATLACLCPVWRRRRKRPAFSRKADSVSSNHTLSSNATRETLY

Row | Compound | cell count [1] [cells] | activation [2]
1 | COc1cc(/C=C2/C(=O)ON=C2C)ccc1OCc1cccc(F)c1 | 41 | 5.9% (inactive)
2 | CCCCNc1c(-c2cccc(Sc3ccc(OC)cc3)c2)nc2ccccn12 | 60 | 42.5% (active)
3 | Cc1ccc(N2C(=O)C(NC(=O)c3c(F)cccc3F)(C(F)(F)F)C3=C2CC(C)(C)CC3=O)cc1 (centres undefined) | 69 | 4% (inactive)
4 | N#CCSc1nc2c(c(=O)n1Cc1ccccc1)C1(CCCC1)Cc1ccccc1-2 | 47 | 3.2% (inactive)
5 | CC(=O)N1c2ccc(S(=O)(=O)N3CCC(C(=O)NC4CCCCC4C)CC3)cc2CC1C (centres undefined) | 45 | 2.5% (inactive)
6 | CCOC(=O)/C(C#N)=C/c1ccc(OCC(=O)Nc2ccccc2)c(OC)c1 | 80 | -4.5% (inactive)
7 | O=C(N/N=C/c1ccc(OC(=O)c2ccccc2Cl)cc1)c1ccc(O)cc1 | 65 | 40.7% (active)
8 | CC(C)C(=O)Nc1ccc2c3c(cccc13)CC2 | 56 | 0.6% (inactive)
9 | O=C(CCc1ccc(S(=O)(=O)N2CCOCC2)cc1)Nc1ccc2ccccc2c1 | 90 | 1.8% (inactive)
10 | O=c1oc2ccccc2cc1-c1csc(Nc2ccc(O)cc2)n1 | 50 | 76.8% (active)
11 | COc1ccc(C)cc1S(=O)(=O)Nc1cc2c3c(c1)CCC(=O)N3CCC2 | 52 | -1.6% (inactive)
12 | Nc1nc(Nc2ccccc2F)nc(NC2CCCCC2)c1[N+](=O)[O-] | 83 | 43.1% (active)
13 | CCC1(CC)Cc2ccccc2-c2nc(CCl)[nH]c(=O)c21 | 60 | 61.8% (active)
14 | O=C(NCc1ccco1)c1cnn2c(C(F)(F)F)cc(-c3ccco3)nc12 | 40 | 8.2% (inactive)
15 | CC1(C(=O)N/N=C/c2cc3c(cc2Br)OCO3)CC1(Br)Br (centres undefined) | 71 | 5.3% (inactive)
16 | CN1/C(=C\C(=O)c2oc3ccccc3c2N)C(C)(C)c2ccccc21 | 52 | 45.5% (active)
17 | O=C(O)C1CCN(C(=O)OCc2ccccc2)CC1 | 88 | -0.7% (inactive)
18 | CCCNC(=O)COc1coc(CN2CCN(Cc3ccccc3)CC2)cc1=O | 51 | 0.5% (inactive)
19 | CN(C)/C=C(/C(=O)c1ccc(F)cc1)S(=O)(=O)c1ccc(F)cc1 | 51 | -0.1% (inactive)
20 | CCOC(=O)c1cnc(SCC(=O)Nc2ccccc2C(=O)OC)nc1N | 88 | -1.8% (inactive)
21 | Cn1c(-c2ccc(C(=O)c3ccccc3)s2)nc2ccccc21 | 111 | -1.6% (inactive)

Row | Compound | cell count [1] [cells] | activation [2]
22 | CCS(=O)(=O)n1nc(-c2ccccc2)nc1SCc1ccccc1 | 92 | 6.4% (inactive)
23 | CCn1cc(/C=C(\NC(=O)c2ccc(C)cc2)C(=O)NCCN2CCOCC2)c2ccccc21 | 75 | 1.6% (inactive)
24 | CC(C)Nc1nnc(SCC(=O)/C=C2\N(C)c3ccccc3C2(C)C)s1 | 54 | 0% (inactive)
25 | CSc1ccc(C#N)cc1NC(=O)c1ccc(Cl)cc1 | 46 | 0.4% (inactive)
26 | O=C(N/N=C/c1c(Cl)[nH]c2ccccc12)c1sc2ccccc2c1Cl | 73 | 41.9% (active)
27 | CC1=CCC2C(=O)N(c3cccc(C(=O)NC(C)c4ccccc4)c3)C(=O)C2C1 (centres undefined) | 86 | -1.2% (inactive)
28 | CC(=O)N[C@H]1[C@H]([C@H](O)[C@H](O)CO)OC(C(=O)O)=C[C@@H]1O | 69 | 1.8% (inactive)
29 | Cc1cc(C)cc(NC(=O)COc2coc(CN3CCN(c4ccccc4)CC3)cc2=O)c1 | 47 | 1.4% (inactive)
30 | CCCCCCSc1ccc(-c2nc3ccc(Cl)cn3c2NCc2ccccc2)cc1 | 65 | -1.8% (inactive)
31 | CCOc1c(N2CCCCC2)c(=O)c1=O | 32 | 2.2% (inactive)
32 | Cc1ccccc1C(=O)N1CCC(C(=O)Oc2ccc(C#N)cc2)CC1 | 77 | 0.9% (inactive)
33 | CC(Oc1ccccc1)C(=O)Nc1oc(-c2ccco2)c(-c2ccco2)c1C#N (centres undefined) | 69 | -1.6% (inactive)
34 | CSc1ccc(CNCCN2CCOCC2)cc1 | 55 | -2.1% (inactive)
35 | N#Cc1ncc(C(F)(F)F)cc1Oc1cccnc1 | 41 | -0.5% (inactive)
36 | Cc1nc2ccc(C(=O)N/N=C/c3ccc(O)cc3)cc2[nH]1 | 50 | -0.6% (inactive)
37 | COc1cccc(/C=N/Nc2cc(C)nc(-c3ccccc3O)n2)c1O | 51 | 46.3% (active)
38 | O=C(NC(=S)NC1CCS(=O)(=O)C1)c1cccc([N+](=O)[O-])c1 (centres undefined) | 51 | -0.4% (inactive)
39 | O=C(CCC1CCN(C(=O)c2cccc(Cl)c2F)CC1)Nc1ccccc1 | 63 | 0.6% (inactive)
40 | Cc1cc(N(C)C)cc(C)[n+]1[O-] | 38 | 0.3% (inactive)
41 | Cc1cccc(NC(=O)C2CCCN(C(=O)NCc3ccccc3)C2)c1C (centres undefined) | 37 | 0.3% (inactive)
42 | CC(C)(C)OC(=O)NCCCCCNC(=O)c1[nH]cnc1C(=O)Nc1nccs1 | 56 | 2.3% (inactive)

Row | Compound | cell count [1] [cells] | activation [2]
43 | CC(C)(C)OC(=O)N1CCC(NC(=O)c2[nH]cnc2C(=O)N[C@@H](Cc2ccccc2)C(=O)OCc2ccccc2)CC1 | 74 | 47.8% (active)
44 | Cc1cccc(-n2c(=O)c3c(C)c(C)sc3n(CC(N)=O)c2=O)c1 | 70 | 0.5% (inactive)
45 | COc1ccc(OC)c(S(=O)(=O)NCCC(C)C)c1 | 90 | -0.7% (inactive)
46 | CC1=NNC(=O)C1CCC(=O)N/N=C\c1cccc(Cl)c1 (centres undefined) | 94 | -1% (inactive)
47 | CCOC(=O)c1cccc(NS(=O)(=O)c2c(C(=O)N3CCCCCC3)c(C)n(C)c2C)c1 | 47 | 1.2% (inactive)
48 | CCO[C@H]1OC(C(=O)NCc2ccccc2)=C[C@@H](c2coc3ccccc3c2=O)[C@@H]1CCCO | 79 | 0.3% (inactive)
49 | [O-][n+]1onc2c1CCc1[nH]c(-c3ccccc3)nc1-2 | 66 | -0.8% (inactive)
50 | COc1ccc(CNC(=O)CNC(=O)c2sc3ccccc3c2Cl)cc1OC | 47 | 1.7% (inactive)
51 | Cc1ccc(S(=O)(=O)N2CCOCC2)cc1C(=O)OC1CCCCC1=O (centres undefined) | 30 | 0.7% (inactive)
52 | Cc1cc(C)cc(N(CC(=O)N2CC=C(c3ccccc3)CC2)S(=O)(=O)c2c(C)noc2C)c1 | 52 | 3.3% (inactive)
53 | CCN(CC(=O)Nc1ccc(OC)cc1)C(=O)c1ccc(=O)n(Cc2ccccc2)n1 | 54 | -0.5% (inactive)
54 | Clc1cccc(Cl)c1Cn1nnc(-c2cccs2)n1 | 79 | 4.8% (inactive)
55 | CC(C)(C)Nc1c(-c2cccs2)nc2ccccn12 | 43 | 1.2% (inactive)
56 | Cc1ccc(Nc2nc(-c3ccc(O)cc3O)cs2)nc1 | 37 | 18.9% (inactive)
57 | CCOC(=O)c1c(CN2CCOCC2)n(-c2ccccc2)c2ccc(O)cc12 | 70 | 2.7% (inactive)
58 | CC1=C(C(N)=O)C(c2ccc(Br)cc2)n2ncnc2N1 (centres undefined) | 82 | -1.6% (inactive)
59 | Oc1ccc(-c2nnc(Nc3ccccc3)c3ccccc23)cc1 | 62 | -0.2% (inactive)
60 | COC(=O)c1ccc(COC(=O)CNC(=O)c2cccc(OC)c2)o1 | 57 | -0.3% (inactive)
61 | O=c1oc2ccccc2cc1-c1cn(-c2ccccc2)c(=S)[nH]1 | 47 | 6.1% (inactive)
62 | FC(F)(F)Oc1ccc(-c2cn3cccnc3n2)cc1 | 36 | 3.1% (inactive)
63 | Cc1nnc(SCC(=O)N2c3ccccc3C(C)(c3ccc(Cl)cc3)CC2(C)C)s1 (centres undefined) | 47 | 8.5% (inactive)

Row | Compound | cell count [1] [cells] | activation [2]
64 | CC1(C)Cc2ccccc2-c2[nH]c(=S)[nH]c(=O)c21 | 53 | 0.3% (inactive)
65 | O=C(c1cc(Cl)cc(Cl)c1)N1CCC(=O)N(C(COCc2ccccc2)Cc2ccccc2)CC1 (centres undefined) | 76 | 8.8% (inactive)
66 | O=C(Nc1ccc2c(c1)CCC2)c1ccc(Br)s1 | 65 | 4.4% (inactive)
67 | CC(C)Oc1c(Br)cc(Br)cc1/C=N/NC(N)=S | 60 | 66.8% (active)
68 | CN1CCN(c2nc(Nc3ccc(O)cc3)nc3ccccc23)CC1 | 47 | 0.5% (inactive)
69 | COc1cc(/C=C2/C(=O)ON=C2C)ccc1OCc1ccccc1F | 36 | 73.4% (active)
70 | CC(=O)Nc1cccc(OCC(=O)/C=C2\N(C)c3ccccc3C2(C)C)c1 | 29 | 0.8% (inactive)
71 | Cc1ccc(S(=O)(=O)N2CCOCC2)cc1NC(=O)COC(=O)c1cnccn1 | 51 | -0.4% (inactive)
72 | Cc1ccccc1OCc1nnc(SCC(=O)N2c3ccccc3Sc3ccc(Cl)cc32)o1 | 65 | 4.7% (inactive)
73 | OC(CN=c1sc2ccccc2n1CC(O)COc1ccccc1)COc1ccccc1 (centres undefined) | 92 | 58.9% (active)
74 | CCOc1ccccc1NC(=O)NC1CCCCCCC1 | 52 | -0.7% (inactive)
75 | Fc1ccccc1/C=C1\CCCC2=C1Nc1ncnn1C2c1ccccc1F (centres undefined) | 72 | 58.7% (active)
76 | O=C(O)c1cccc(NC(=O)c2cc(-c3cccc(Cl)c3)nc3ccccc23)c1 | 44 | 1.2% (inactive)
77 | CCOC(=O)/C(=N\Nc1ccccc1[N+](=O)[O-])c1csc(Nc2ccccc2)n1 | 59 | 12.7% (inactive)
78 | O=C(Nc1nnc(S(=O)(=O)N2CCCCCC2)s1)c1cccc(Br)c1 | 53 | 5% (inactive)
79 | O=C(O)c1cccc(N=NN2CCCCCC2)c1 | 47 | 0.2% (inactive)
80 | COc1ccnc(Oc2ccccc2)n1 | 45 | 3% (inactive)
81 | CCOC(=O)Cn1c(=O)n(Cc2ccc(OC)cc2)c(=O)c2cccnc21 | 62 | -0.6% (inactive)
82 | CCCCCOC(=O)C1=C(C)Nc2nnnn2C1c1ccc(OC)c(OC)c1OC (centres undefined) | 85 | 0.9% (inactive)
